Screens deposited in PubChem BioAssay by National Center for Advancing Translational Sciences (NCATS).
TGFb SMAD3 inh: qHTS for Inhibitors of TGF-b; 410,000 tested, 1.2% active; Potency, µM (doses to about 46.1 µM), without a hit: top-dose activity, negative = inhibition, most hits filed as inhibitors; HepG2 CAGA-GFP TGF-b/SMAD3 reporter, GFP fluorescence, 18 h; TGF-beta stimulated, 500 pg/mL final; note: % is set by controls: 0 for no effect and ±100 for the full control effect; nearly all actives have a fitted effect of over 65% in size
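Cell-based qHTS in HEPG2 carrying a CAGA-GFP Smad reporter; compounds added before 500 pg/mL final TGF-beta, 18 h incubation at 37 degrees C, GFP fluorescence quantified per cell by imaging cytometry.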
S2 tox: Viability Counterscreen for Primary qHTS for Inhibitors of ATXN expression | S2 cells (HEK-293 line with an ATXN2-luciferase reporter) viability, CellTiter-Fluor protease fluorescence, 24 h | Potency, µM (top dose mostly 56.7 µM), usual class: cytotoxic | 400,000 tested, 0.49% active | AID 651635, 2014; note: nearly all actives have a fitted effect of over 40% in size
HepG2 viability: qHTS for Inhibitors of TGF-b: Cytotox Counterscreen; 410,000 tested, 0.76% active; HepG2 CAGA-GFP viability, ATP luminescence, 18 h; Potency, µM (series often up to 46.1 µM), inactives show at the top dose activity change, negative = cytotoxicity, usual class: cytotoxic; AID 588856, 2011
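CellTiter-Glo luminescence gave cytotoxicity after 18 hours at 37 degrees C. The cells were HepG2 CAGA-GFP in 1% FBS DMEM, stimulated with 500 pg/mL TGF-beta after compound addition. %Activity was normalised to no-cell wells (complete cell-killing) and DMSO (no toxicity), and curves were fitted and classified.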
HT1080NT lethal: qHTS for induction of synthetic lethality in tumor cells producing 2HG: qHTS for the HT-1080-NT fibrosarcoma cell line; HT-1080-NT fibrosarcoma viability, CellTiter-Glo ATP luminescence, 48 h; Potency, µM (titrated, usually from 46.1 µM), for the others: top-dose activity, negative = less viability, actives largely listed as cytotoxic; 360,000 tested, 1.6% active;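 note: NT is the 2HG producing partner of a matched IDH1 knockdown line; 0% = DMSO-treated cells and -100% = media-only wells without cells; nearly all actives have a fitted effect of over 55% in size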
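Read-out is CellTiter-Glo luminescence after 10 minutes at room temperature, following 48 hours' compound treatment of HT-1080-NT cells (750 cells/well, RPMI, 5% FBS, 37 degrees C).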
ATXN2 expr inh: Primary qHTS for Inhibitors of ATXN expression; 360,000 tested, 0.72% active; HEK-293 ATXN2-luciferase reporter, luminescence, 24 h; Potency, µM (highest dose often 57 µM), without a hit: top-dose activity change, negative = inhibition, usual class: inhibitors; note: % is set by controls: 0 for no effect and ±100 for the full control effect; nearly all actives have a fitted effect of over 55% in size
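ATXN2-luciferase reporter cells (luciferase flanked by upstream and downstream ATXN2 gene portions) were treated 24 h at 37 °C with compounds at up to 57 uM. SteadyGlo luminescence gave expression; GF-AFC fluorescence gave viability.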
HT1080 IDH1KD tx: qHTS for induction of synthetic lethality in tumor cells producing 2HG: qHTS for the HT-1080-IDH1KD cell line | HT-1080 IDH1 knockdown viability, ATP luminescence, 48 h | Potency, µM (titrated, usually from 46.1 µM), inactives show at the highest dose activity, negative = toxicity, hits mostly cytotoxic | 360,000 tested, 2% active;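 note: 0% = DMSO wells and -100% = cell-free medium wells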
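Viability of IDH1-knockdown HT-1080 fibrosarcoma cells was assessed by CellTiter-Glo after 48 h at 37 °C with titrated compound; concentration-effect curves were classified by fit quality and response size.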
* hit, by the source's call; i = inactive; ? = inconclusive; · = no result given; [ ] = another dose, or the depositor's remark. A selection: hits, their analogues and other compounds. The true share with any hit is near 3.8%. Calls come from the whole dose curve; as a rule, active = well fitted curve in the direction sought with a large enough effect; inconclusive = small, poorly fitted or top-dose-only effect, or another doubt; inactive = no such curve, though single readings can be large; an effect the other way counts as inactive or inconclusive. Potency is the fitted concentration of half-maximal effect.

SMILES | TGFb SMAD3 inh | S2 tox | HepG2 viability | HT1080NT lethal | ATXN2 expr inh | HT1080 IDH1KD tx
COCC(=O)Nc1cc(C(=O)N2CCc3c(Cl)cccc3C2)c2c(c1)nc(-c1ccncc1)n2C | · | i | · | · | · | ·
CC(C)(Sc1cc(C(C)(C)C)c(O)c(C(C)(C)C)c1)Sc1cc(C(C)(C)C)c(O)c(C(C)(C)C)c1 | -3% | i | 1% | -8% | -7% | 19%
COc1cc(=O)n2c(c1C(=O)NCc1cccc(F)c1)CCN(Cc1cccnc1)CC2 | · | i | · | · | · | ·
CN(C)c1nc(=NCc2ccco2)ss1 | 0.32µM* | 0.1µM* | -74% | -3% | · | -6%
Cc1cc(C)c2nc3nc(C)c(C)cc3c(N)c2c1 | ? | · | 0% | ? | ? | 13µM*
CCCCCCCCCCCCCCCC[n+]1ccc(CC(O)c2c(C)[nH]c3ccccc23)c2ccccc21 (stereo not drawn) | ? | · | 8.9µM* | · | · | ·
CCC(=O)OCCNc1cc(Sc2nc3ccccc3[nH]2)c2nonc2c1[N+](=O)[O-] | -27% | 28µM* | -70% | ? | 28µM* | ?
O=C(COC(=O)c1ccccc1C(=O)c1ccc(Cl)c([N+](=O)[O-])c1)NC1CCCCCC1 | ? | · | -78% | 8.9µM* | ? | 3.2µM*
Cc1ccc2cccc(NC(=S)NC(=O)c3c(Br)cnn3C)c2n1 | -4% | i | -37% | -21% | -19% | -18%
CCC(CC)C(=O)N(CCc1ccc(OC)cc1)Cc1nc2ccccc2c(=O)[nH]1 | ? | ? | -30% | ? | -12% | 7.1µM*
CC1C(=O)N(Cc2cn(CCC3OCCCO3)nn2)CCS(=O)(=O)N1Cc1ccc(-c2ccc(Cl)c(Cl)c2)cc1 (stereo not drawn) | ? | 25µM* | -38% | ? | 25µM* | 21µM*
Cc1cccc(N2CCN(S(=O)(=O)c3cc(-c4cc(C)no4)ccc3C)CC2C)c1 (stereo not drawn) | -3% | i | -35% | ? | -24% | 4.6µM*
CNc1nc(SCc2ccccc2Cl)nc2c1CCCC2 | ? | i | -40% | ? | -20% | 33µM*
CCn1c(Sc2ccc([N+](=O)[O-])cn2)nnc1-c1ccco1 | ? | i | -53% | 12µM* | -16%[11.3 µM] | 18µM*
CC1=C(C(=O)NCc2ccccc2C)C2(CCCCCC2)OC1=O | ? | · | -12% | · | · | ·
Cc1ccc(NC(=O)CN(C)S(=O)(=O)c2ccc3c(c2)n(C)c(=O)c(=O)n3C)cc1C | 0% | i | 3% | · | 0% | ·
Cc1ccc(C(C)C)c(OCC(O)CN2CCN(c3ccccc3F)CC2)c1 (stereo not drawn) | 16µM* | · | -54% | · | · | ·
O=Cc1cc2ccccc2cc1O | -28% | · | -2% | · | · | ·
CCC(C)Sc1oc(-c2ccco2)nc1S(=O)(=O)c1ccc(C)cc1 (stereo not drawn) | ? | i | -10% | · | -3% | ·
O=C(NC(NNc1ccc([N+](=O)[O-])cc1)(C(F)(F)F)C(F)(F)F)c1ccccc1Cl | ? | i | -22% | -12% | -9% | -20%
COc1cc(/C=N/Nc2snc(SC)c2C#N)ccc1O | 4% | ? | -11% | ? | 2% | 3.2µM*
COc1ccc(Cc2c(C)nc(N)nc2Cl)cc1 | -4% | i | -17% | 2% | -6% | -9%
CN(C)c1ccc(-c2ccnc3c2CC(C)(C(=O)NCc2ccco2)O3)cc1 (stereo not drawn) | -23% | ? | -17% | ? | 0% | ?
Cc1ccc(S(=O)(=O)NCc2ccncc2)cc1 | ? | i | -7% | -16% | -27% | 6.5µM*
COc1ccc(CCNC2CCC(c3ccccc3)CC2)cc1 (stereo not drawn) | 8% | i | -18% | 18µM* | -15% | ?
